Test results taken from PubChem BioAssay (EPA / NIEHS).
Inconclusive results are not listed. Activity calls are given as the source filed them. The calls were made as follows: active = hit-call score of the fitted dose curve at least 0.9, where 1 is the maximum; inconclusive = response in the unintended direction; inactive = score below 0.9.

Experiments:
[1] = LTEA_HepaRG_LDH_cytotoxicity: Cytotoxicity Assessment in the Life Technologies and Expression Analysis (LTEA) Assay (AID 2283563)
Procedure, shortened: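 Human HepaRG hepatic cells are treated with test chemicals for 48 h at up to 100 uM in 0.5% DMSO. Cytotoxicity is scored from medium LDH against the vehicle control.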

[2] = ATG_XTT_Cytotoxicity: Cytotoxicity Assessment in the Attagene TRANS-FACTORIAL HepG2 Assay (AID 2283584)
Procedure, shortened: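 Transfect HepG2 with GAL4-UAS reporter units, dose compound, incubate 24 h, then measure viable cell number by XTT. Fit concentration response against DMSO baseline.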

[3] = molecular target: Cellular tumor antigen p53 (Homo sapiens) (UniProt P04637); assay: TOX21_p53_BLA_p2_ratio: Tox21 HCT-116 p53 Agonism Beta-lactamase Assay, Ratio, Phase 2 (AID 2283592)
Cellular tumor antigen p53 (Homo sapiens), sequence (P04637 whole entry, looked up): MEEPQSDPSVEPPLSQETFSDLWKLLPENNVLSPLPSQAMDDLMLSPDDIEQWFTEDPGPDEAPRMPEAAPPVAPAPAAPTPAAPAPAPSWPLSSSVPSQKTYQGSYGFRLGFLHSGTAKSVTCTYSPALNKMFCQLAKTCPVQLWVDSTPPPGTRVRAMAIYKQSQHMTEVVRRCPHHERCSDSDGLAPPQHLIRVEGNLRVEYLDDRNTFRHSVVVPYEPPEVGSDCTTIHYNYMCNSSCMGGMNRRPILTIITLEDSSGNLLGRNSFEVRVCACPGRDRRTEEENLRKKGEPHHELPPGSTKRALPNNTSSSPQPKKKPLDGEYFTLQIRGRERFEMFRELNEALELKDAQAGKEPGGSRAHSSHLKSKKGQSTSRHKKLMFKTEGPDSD
Procedure, shortened: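 Cleaved-to-uncleaved substrate ratio (460 vs 530 nm) measured in HCT116 cells with an inducible beta-lactamase reporter linked to p53 activity. Compounds incubated 16 h at 37C before 2 h room-temperature CCF4-AM loading.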

[4] = molecular target: Cellular tumor antigen p53 (Homo sapiens) (UniProt P04637); assay: TOX21_p53_BLA_p3_ratio: Tox21 HCT-116 p53 Agonism Beta-lactamase Assay, Ratio, Phase 3 (AID 2283596)
Procedure, shortened: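 Cells were seeded at 4000/well, rested 5 h at 37C, then dosed with DMSO compound solutions (217-fold dilution) for 16 h. CCF4-AM substrate was loaded for 2 h at room temperature, and the 460/530 nm emission ratio was fitted for gain of signal versus DMSO.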

[5] = molecular target: Cellular tumor antigen p53 (Homo sapiens) (UniProt P04637); assay: TOX21_p53_BLA_p5_ratio: Tox21 HCT-116 p53 Agonism Beta-lactamase Assay, Ratio, Phase 5 (AID 2283599)
Procedure, shortened: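 Beta-lactamase reporter ratio (blue 460 nm over green 530 nm, 405 nm excitation) after 2 h CCF4-AM loading, in HCT-116 cells exposed 16 h at 37 C to compounds pinned at 217-fold dilution. Increases relative to DMSO baseline scored.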

[6] = molecular target: Cellular tumor antigen p53 (Homo sapiens) (UniProt P04637); assay: TOX21_p53_BLA_p4_ratio: Tox21 HCT-116 p53 Agonism Beta-lactamase Assay, Ratio, Phase 4 (AID 2283601)
Procedure, shortened: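 Signal is the blue/green (460nm/530nm) ratio of cleaved versus uncleaved CCF4-AM substrate, read after 2 h substrate loading. Cells were HCT116 carrying the p53-responsive beta-lactamase reporter, dosed 16 h at 37C, 5% CO2; CellTiter-Glo measured in parallel.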

[7] = Tanguay_ZF_120hpf_MORT_legacy: (Legacy) Oregon State University Tanguay Lab 120 Hour Post-fertilization zebrafish Assay for Mortality (AID 2283633)
Procedure, shortened: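 Mortality endpoint from a multiplexed whole-embryo zebrafish screen. Dechorionated wild-type embryos received compound at 6 hpf and remained under static exposure at 28C until 120 hpf, with death noted as a present/absent call.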

[8] = Tanguay_ZF_120hpf_YSE_legacy: (Legacy) Oregon State University Tanguay Lab 120 Hour Post-fertilization zebrafish Assay for Yolk Sac Edema (AID 2283634)
Procedure, shortened: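 Readout: presence or absence of yolk sac edema at 120 hpf, fitted upward against DMSO controls. Exposure ran statically from 6 hpf in dechorionated embryos kept at 28C.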

[9] = Tanguay_ZF_120hpf_AXIS_legacy: (Legacy) Oregon State University Tanguay Lab 120 Hour Post-fertilization zebrafish Assay for Body Axis Malformation (AID 2283635)
Procedure, shortened: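 Static 6–120 hpf chemical exposure of dechorionated wild-type 5D zebrafish, one per well at 28C; morphology endpoint scored binary at 120 hpf relative to DMSO control.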

[10] = Tanguay_ZF_120hpf_EYE_legacy: (Legacy) Oregon State University Tanguay Lab 120 Hour Post-fertilization zebrafish Assay for Eye Malformation (AID 2283636);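 also: binary presence or absence of eye malformation scored by brightfield in 120 hpf larvae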
Procedure, shortened: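 Binary brightfield scoring of eye defects at 120 hpf after static exposure from 6 hpf of single pronase-dechorionated wild-type embryos (28C, 0.64% DMSO). Non-mortality endpoints omitted where embryos died; fit vs DMSO.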

[11] = Tanguay_ZF_120hpf_OTIC_legacy: (Legacy) Oregon State University Tanguay Lab 120 Hour Post-fertilization zebrafish Assay for Otic Vesicle Malformation (AID 2283639)
Procedure, shortened: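 Binary scoring of otic vesicle defects at 120 hpf in zebrafish (Tropical 5D) held under static exposure at 28C, sealed and shaded, with final DMSO 0.64%. Embryos dying by 24 or 120 hpf excluded; fitted positively against DMSO.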

[12] = Tanguay_ZF_120hpf_PE_legacy: (Legacy) Oregon State University Tanguay Lab 120 Hour Post-fertilization zebrafish Assay for Pericardial Edema (AID 2283640)
Procedure, shortened: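 Read-out is the presence or absence of pericardial edema at 120 hpf under brightfield, with gain of signal fitted against DMSO controls. Larvae (5D wild-type) were statically exposed at 28C with 0.64% final DMSO.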

[13] = Tanguay_ZF_120hpf_BRAI_legacy: (Legacy) Oregon State University Tanguay Lab 120 Hour Post-fertilization zebrafish Assay for Brain Malformation (AID 2283641)
Procedure, shortened: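 Brain malformation in Tropical 5D zebrafish was recorded as a binary endpoint after static compound exposure from early development to 120 hpf at 28C. Activity was analysed against DMSO as negative control.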

[14] = Tanguay_ZF_120hpf_SOMI_legacy: (Legacy) Oregon State University Tanguay Lab 120 Hour Post-fertilization zebrafish Assay for Somite Malformation (AID 2283647)
Procedure, shortened: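 5D WT zebrafish; chorion removed 4 hpf; 1 embryo/well from 6 hpf; static exposure to 120 hpf, 28C, 0.64% DMSO final. Endpoint: somite malformation, binary, brightfield. Mortality excluded.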

[15] = TOX21_p53_BLA_p2_viability: Viability Assessment in the Tox21 HCT-116 p53 Agonism Beta-lactamase Assay, Phase 2 (AID 2283591);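 also: compound exposure lasted 16 h at 37 °C; actives lower the ATP signal meaning cytotoxicity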
Procedure, shortened: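 Cytotoxicity readout: CellTiter-Glo ATP luminescence, 30 min at room temperature, after the beta-lactamase read. Cells were HCT116 exposed 16 h at 37C to compounds pin-transferred at 217-fold dilution from DMSO stocks.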

[16] = TOX21_p53_BLA_p3_viability: Viability Assessment in the Tox21 HCT-116 p53 Agonism Beta-lactamase Assay, Phase 3 (AID 2283593);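 also: cells exposed to compound for 16 h before reading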
Procedure, shortened: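 Cellular ATP was quantified by CellTiter-Glo luminescence, read after 30 min at room temperature. Beforehand, HCT116 cells (4000/well) received compound 5 h post-seeding, 217-fold diluted from DMSO, then incubated 16 h at 37C.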

[17] = TOX21_p53_BLA_p4_viability: Viability Assessment in the Tox21 HCT-116 p53 Agonism Beta-lactamase Assay, Phase 4 (AID 2283597);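 also: hits lower the luminescence signal meaning cytotoxicity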
Procedure, shortened: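 Viability is taken as cellular ATP: after 16 h compound exposure of HCT116 cells and a 2 h room-temperature CCF4-AM substrate step, CellTiter-Glo reagent is added and luminescence is measured 30 min later.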

[18] = TOX21_p53_BLA_p5_viability: Viability Assessment in the Tox21 HCT-116 p53 Agonism Beta-lactamase Assay, Phase 5 (AID 2283600)
Procedure, shortened: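 Viability is taken from cellular ATP content, measured by luciferase luminescence in the same wells after the beta-lactamase ratio read. Cells are seeded at 4000 per well and exposed to DMSO-dissolved compounds, diluted 217-fold, for 16 h.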

[19] = Tanguay_ZF_120hpf_SNOU_legacy: (Legacy) Oregon State University Tanguay Lab 120 Hour Post-fertilization zebrafish Assay for Snout Malformation (AID 2283637)
Procedure, shortened: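 Binary snout-malformation call at 120 hpf in wild-type 5D embryos, chorion removed by pronase, under static exposure from 6 hpf at 28C (0.64% DMSO). Embryos dying by 24 or 120 hpf excluded.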

[20] = Tanguay_ZF_120hpf_JAW_legacy: (Legacy) Oregon State University Tanguay Lab 120 Hour Post-fertilization zebrafish Assay for Jaw Malformation (AID 2283638)
Procedure, shortened: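 Static waterborne exposure of dechorionated wild-type (Tropical 5D) zebrafish from 6 to 120 hpf at 28C, 0.64% DMSO vehicle; 5uM trimethyltin chloride served as positive control. Jaw morphology recorded as binary at 120 hpf.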

Measured: outcome

C=CCCCCCCCCCCCC
inactive: [1] | [2] | [3] | [4] | [5] | [6] | [7] | [8] | [9] | [10] | [11] | [12] | [13] | [14]

Cc1cc(Cc2ccc(N)c(C)c2)ccc1N
inactive: [1] | [2] | [15] | [3] | [16] | [4] | [17] | [5] | [18] | [7] | [8] | [9] | [10] | [19] | [20] | [11] | [12] | [13] | [14]

CCCCC(CC)COP(=O)(OCC(CC)CCCC)OCC(CC)CCCC (stereo not drawn)
inactive: [1] | [2] | [15] | [16] | [4] | [17] | [5] | [18] | [7] | [8] | [9] | [10] | [19] | [20] | [11] | [12] | [14]

CCCCc1nc2cccnc2n1Cc1ccc(-c2ccccc2-c2nnn[nH]2)cc1
inactive: [1] | [2] | [15] | [3] | [4] | [5] | [6] | [7] | [8] | [9] | [10] | [19] | [20] | [11] | [12] | [13] | [14]

CCCCCCCCCC[N+](C)(C)[O-]
inactive: [1] | [2] | [3] | [16] | [4] | [18] | [6] | [7] | [8] | [10] | [19] | [20] | [11] | [12] | [13] | [14]

NC1CCCCC1
inactive: [1] | [2] | [7] | [8] | [9] | [10] | [19] | [20] | [11] | [12] | [13]

NCCOCCOCCN
inactive: [1] | [2] | [15] | [3] | [16] | [4] | [17] | [5] | [18] | [6] | [7] | [8] | [9] | [19] | [20] | [11] | [12] | [13] | [14]
